Active and inactive are the calls of the source. Unless noted, the rule behind the calls is not given here.
Tests used:
[1] = anti-His antibody binders, primary screen, artefact control for SMM control protein annotation, biochemical, small-molecule microarray, 635 nm fluorescence (AID 1128); conditions: anti-His Alexa647 antibody binding, higher = more signal;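 note: score merges feature fluorescence with signal-to-noise for each printed compound spot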
[2] = tested on: Human papillomavirus type 1a E7 protein (residues 1-88); experiment: HPV1a E7 small-molecule binders, primary screen, biochemical, small-molecule microarray, residues 1-88, 635 nm (AID 1129); conditions: small-molecule microarray binding, fluorescence 635 nm; higher = more signal
[3] = molecular target: Focal adhesion kinase 1 (Homo sapiens) (UniProt Q05397); experiment: small-molecule microarray binders of FAK, primary screen, biochemical, 635/667 nm fluorescence, BSA, DTT (AID 1130); conditions: PTK2 binding, 635 nm fluorescence, higher = more signal;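 note: composite of spot emission at 667 nm and signal to noise over triplicate slides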
Chain of Focal adhesion kinase 1 (Homo sapiens) (Q05397 whole entry, looked up): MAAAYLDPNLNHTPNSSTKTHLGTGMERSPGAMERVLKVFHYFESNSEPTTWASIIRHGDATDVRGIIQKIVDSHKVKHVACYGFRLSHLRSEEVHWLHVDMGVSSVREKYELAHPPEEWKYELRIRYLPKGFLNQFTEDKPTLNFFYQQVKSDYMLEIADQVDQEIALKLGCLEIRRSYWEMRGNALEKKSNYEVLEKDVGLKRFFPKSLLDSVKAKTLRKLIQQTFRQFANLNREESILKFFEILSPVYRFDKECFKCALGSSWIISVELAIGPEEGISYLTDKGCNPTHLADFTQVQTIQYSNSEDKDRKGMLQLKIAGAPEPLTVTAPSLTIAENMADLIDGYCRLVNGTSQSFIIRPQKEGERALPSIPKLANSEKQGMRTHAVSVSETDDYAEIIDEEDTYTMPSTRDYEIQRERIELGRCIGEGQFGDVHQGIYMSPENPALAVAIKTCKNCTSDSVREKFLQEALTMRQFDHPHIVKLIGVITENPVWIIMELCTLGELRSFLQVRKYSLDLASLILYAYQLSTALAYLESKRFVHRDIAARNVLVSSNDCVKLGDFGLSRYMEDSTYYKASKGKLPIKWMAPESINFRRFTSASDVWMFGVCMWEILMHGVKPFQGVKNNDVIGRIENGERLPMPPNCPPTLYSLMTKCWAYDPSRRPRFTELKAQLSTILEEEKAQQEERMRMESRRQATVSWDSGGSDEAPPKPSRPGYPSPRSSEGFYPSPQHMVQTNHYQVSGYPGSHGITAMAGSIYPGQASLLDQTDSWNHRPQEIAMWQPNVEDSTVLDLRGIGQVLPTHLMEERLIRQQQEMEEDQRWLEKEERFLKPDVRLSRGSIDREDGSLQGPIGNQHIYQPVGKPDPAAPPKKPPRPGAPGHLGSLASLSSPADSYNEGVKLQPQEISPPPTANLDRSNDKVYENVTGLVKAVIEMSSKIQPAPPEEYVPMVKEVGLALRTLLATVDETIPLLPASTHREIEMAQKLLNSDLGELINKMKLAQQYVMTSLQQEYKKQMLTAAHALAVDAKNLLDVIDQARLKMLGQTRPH

[4] = tested on: Fibrinogen (Alexa647-labelled); experiment: fibrinogen binders on compound microarrays, profiling panel, artefact control for SMM control-protein annotation, biochemical, small-molecule microarray, 635/667 nm fluorescence (AID 1131); conditions: fibrinogen-A647 binding fluorescence, higher = more signal;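 note: z-score merges 667 nm fluorescence with per-spot signal-to-noise over triplicate slides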
[5] = molecular target: Follistatin (Homo sapiens) (UniProt P19883); experiment: follistatin binders on small-molecule microarrays, primary screen, biochemical, small-molecule microarray, 635/667 nm fluorescence (AID 1132); conditions: FST binding, 635 nm fluorescence, higher = more signal
Chain of Follistatin (Homo sapiens) (P19883 whole entry, looked up): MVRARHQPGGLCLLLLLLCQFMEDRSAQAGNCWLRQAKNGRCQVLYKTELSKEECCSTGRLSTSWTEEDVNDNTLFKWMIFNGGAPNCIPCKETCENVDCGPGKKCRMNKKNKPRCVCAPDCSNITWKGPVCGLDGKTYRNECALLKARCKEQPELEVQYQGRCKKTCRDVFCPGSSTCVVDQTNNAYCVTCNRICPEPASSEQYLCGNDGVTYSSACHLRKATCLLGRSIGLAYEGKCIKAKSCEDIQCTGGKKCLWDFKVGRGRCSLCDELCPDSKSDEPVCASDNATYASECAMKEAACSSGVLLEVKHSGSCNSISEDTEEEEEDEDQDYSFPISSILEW

[6] = molecular target: Fibroblast growth factor 2 (Homo sapiens) (UniProt P09038); experiment: FGF2 binders on small-molecule microarrays, primary screen, biochemical, small-molecule microarray, 635/667 nm fluorescence (AID 1133); conditions: small-molecule microarray binding, FGF2, fluorescence 635/667; higher = more signal
Chain of Fibroblast growth factor 2 (Homo sapiens) (P09038 whole entry, looked up): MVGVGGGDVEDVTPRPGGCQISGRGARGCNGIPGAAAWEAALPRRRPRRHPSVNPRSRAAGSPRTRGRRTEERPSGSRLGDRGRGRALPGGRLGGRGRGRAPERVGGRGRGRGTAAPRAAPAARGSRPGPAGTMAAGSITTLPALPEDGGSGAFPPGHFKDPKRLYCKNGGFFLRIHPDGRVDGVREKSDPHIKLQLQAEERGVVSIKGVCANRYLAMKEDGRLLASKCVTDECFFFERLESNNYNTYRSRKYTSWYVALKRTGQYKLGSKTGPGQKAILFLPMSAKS

[7] = mitochondrial membrane potential change in A549 cells, profiling panel, cell-based, JC-1 fluorescence, basal, 24 h, 100 nL (AID 1138); conditions: higher = more signal;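 note: A549 lung adenocarcinoma cells under basal conditions with no added stimulus; test concentration not given here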
Lefty1 = Lefty1 binders on small-molecule microarrays, primary screen, biochemical, small-molecule microarray, 635/667 nm fluorescence (AID 1139); conditions: small-molecule microarray binding, fluorescence 635/667; higher = more signal
[8] = tested on: wheat germ agglutinin (Triticum aestivum), Alexa647-labelled; experiment: wheat germ agglutinin binders on compound microarrays, profiling panel, artefact control for SMM control-protein annotation, biochemical, small-molecule microarray, 635/667 nm fluorescence (AID 1140); conditions: WGA-A647 binding, 635 nm fluorescence, higher = more signal;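 note: score merges 667 nm feature emission with signal to noise over triplicate slides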
[9] = molecular target: Luciferin 4-monooxygenase (Photinus pyralis) (UniProt P08659); experiment: firefly luciferase enzyme inhibitors, primary screen, biochemical, luminescence, purified enzyme, 2006 set (AID 1141); conditions: SteadyGlo luminescence, 30 min, higher = more signal, called active from +8 up or from −8 down;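 note: cell-free assay with purified firefly luciferase at 100 ng per well in PBS; test concentration not given here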
Chain of Luciferin 4-monooxygenase (Photinus pyralis) (P08659 whole entry, looked up): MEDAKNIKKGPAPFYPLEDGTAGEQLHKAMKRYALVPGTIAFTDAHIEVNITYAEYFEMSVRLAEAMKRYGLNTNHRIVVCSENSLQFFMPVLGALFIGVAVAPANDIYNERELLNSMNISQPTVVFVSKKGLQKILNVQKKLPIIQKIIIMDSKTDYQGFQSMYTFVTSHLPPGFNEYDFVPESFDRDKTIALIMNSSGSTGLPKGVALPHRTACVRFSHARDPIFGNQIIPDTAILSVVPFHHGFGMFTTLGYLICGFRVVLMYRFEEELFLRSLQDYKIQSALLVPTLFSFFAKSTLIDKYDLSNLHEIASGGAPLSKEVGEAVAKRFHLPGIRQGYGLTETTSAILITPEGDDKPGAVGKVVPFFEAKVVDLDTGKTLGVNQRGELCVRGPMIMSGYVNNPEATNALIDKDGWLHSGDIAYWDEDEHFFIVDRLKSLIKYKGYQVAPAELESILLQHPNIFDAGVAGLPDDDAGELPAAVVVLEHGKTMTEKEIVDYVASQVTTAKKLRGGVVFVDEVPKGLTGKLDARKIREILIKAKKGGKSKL

[10] = tested on: Wnt5a (protein binding on small-molecule microarray); experiment: Wnt5a binders on small-molecule microarray, primary screen, biophysical, 635/667 nm fluorescence (AID 1142); conditions: 635 nm fluorescence, higher = more signal;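 note: fluorescence read at 667 nm with signal to noise per printed feature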
[11] = cell viability in Huh7 cells, primary screen, cytotoxicity control for HCV replication inhibitor project, CellTiter-Glo luminescence, basal, 48 h (AID 1143); conditions: Huh7 HCV replicon, higher = more signal, called active from +8 up or from −8 down;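 note: Huh7 hepatoma cells carrying a hepatitis C replication reporter with no stimulus; test concentration not given here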
[12] = P. aeruginosa biofilm formation inhibitors, primary screen, PAO1 strain, BacTiter-Glo luminescence, LB-PBS (AID 1144); conditions: 12 h, higher = more signal
[13] = CREB reporter modulators without forskolin, primary screen, cell-based, PC12, CRE-LacZ reporter, unstimulated (AID 1145); conditions: no forskolin, luminescence, 4.5 h, higher = more signal, called active from +8 up or from −8 down
[14] = CREB reporter modulators under forskolin, primary screen, cell-based, PC12, CRE-LacZ reporter, forskolin-stimulated (AID 1146); conditions: luminescence, 4.5 h, higher = more signal, called active from +8 up or from −8 down;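 note: PC12 cells with 6xCRE LacZ reporter stimulated by forskolin 10 µM; beta-galactosidase reporter signal reflecting CREB driven transcription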
[15] = molecular target: Streptavidin (Streptomyces avidinii) (UniProt P22629); experiment: streptavidin binders on small-molecule microarray, primary screen, artefact control for SMM compound annotation, biophysical, 635/667 nm fluorescence (AID 1147); conditions: streptavidin binding, higher = more signal;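 note: signal reflects streptavidin binding to arrayed compounds as a control protein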
Chain of Streptavidin (Streptomyces avidinii) (P22629 whole entry, looked up): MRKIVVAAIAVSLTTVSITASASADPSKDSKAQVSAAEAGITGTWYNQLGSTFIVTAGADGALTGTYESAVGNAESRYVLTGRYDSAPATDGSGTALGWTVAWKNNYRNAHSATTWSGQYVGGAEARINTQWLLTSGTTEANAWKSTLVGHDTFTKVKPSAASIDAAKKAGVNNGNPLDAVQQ

[16] = small-molecule binders of probe aInhba, primary screen, biochemical, small-molecule microarray, 635/667 nm fluorescence (AID 1148); conditions: higher = more signal;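 note: score merges 667nm spot fluorescence with signal-to-noise for antibody binding to printed compounds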
Torsin-1A (Homo sapiens) [17] = molecular target: Torsin-1A (Homo sapiens) (UniProt O14656); experiment: torsin A binders from cell lysate, primary screen, small-molecule microarray, wild-type, 635/667 nm (AID 1149); conditions: COS7 hTOR1A-WT lysate, 635 nm fluorescence, higher = more signal
Chain of Torsin-1A (Homo sapiens) (O14656 whole entry, looked up): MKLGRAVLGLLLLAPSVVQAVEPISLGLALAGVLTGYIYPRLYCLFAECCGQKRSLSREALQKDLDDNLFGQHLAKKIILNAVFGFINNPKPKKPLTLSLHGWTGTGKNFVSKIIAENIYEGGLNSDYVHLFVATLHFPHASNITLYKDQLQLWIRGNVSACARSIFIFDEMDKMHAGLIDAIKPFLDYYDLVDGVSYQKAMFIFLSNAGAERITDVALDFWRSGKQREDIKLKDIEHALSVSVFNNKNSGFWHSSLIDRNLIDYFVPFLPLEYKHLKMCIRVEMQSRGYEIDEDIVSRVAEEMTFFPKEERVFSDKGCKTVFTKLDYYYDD

Torsin-1A (Homo sapiens) [18] = molecular target: Torsin-1A (Homo sapiens) (UniProt O14656); experiment: small-molecule binders of mutant TOR1A in lysate, primary screen, cell lysate, small-molecule microarray, COS7 lysate, 635/667 nm fluorescence (AID 1150); conditions: COS7 hTOR1A mutant lysate, 635 nm fluorescence, higher = more signal;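 note: score pools 667 nm emission and signal to noise measuring lysate protein binding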
[19] = tested on: Sonic hedgehog protein (Shh); experiment: small-molecule binders of Shh protein, primary screen, biochemical, small-molecule microarray, 635/667 nm fluorescence (AID 1151); conditions: small-molecule microarray binding, 635 nm fluorescence; higher = more signal;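 note: Shh protein binding to compounds spotted on small-molecule microarray slides; score combines spot fluorescence intensity with signal-to-noise across triplicate slides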

Row | Structure (SMILES) | composite z-score [1] | composite z-score [2] | composite z-score [3] | composite z-score [4] | composite z-score [5] | composite z-score [6] | z-score [7] | composite z-score (Lefty1) | composite z-score [8] | z-score [9] | composite z-score [10] | z-score [11] | z-score [12] | z-score [13] | z-score [14] | composite z-score [15] | composite z-score [16] | composite z-score (Torsin-1A (Homo sapiens) [17]) | composite z-score (Torsin-1A (Homo sapiens) [18]) | composite z-score [19]
1 | C=C(/C(=C/C[C@@H](OC(C)=O)c1ccccc1OCCO)c1cc(C(=O)OC)ccc1OC)C(C)C | 1.37 | 0.136 | 0.0593 | -0.0872 | 0.425 | 0.212 | 1.68 | 0.282 | 0.368 | -1.47 (inactive) | 0.332 | -1.94 (inactive) | 0.217 (inactive) | 16.2 (active) | -0.37 (inactive) | -0.576 | -0.024 | 0.212 | -0.461 | 1.02
2 | CC(C)CNC(=O)[C@@H]1c2ccccc2C(=O)N(C(C)C)[C@H]1c1ccc(CO)cc1 | -0.306 | -0.341 | -0.155 | -1.18 | 0.659 | 0.427 | 0.484 | -0.481 | 0.775 | -0.207 (inactive) | 0.0274 | -1.93 (inactive) | -0.753 (inactive) | -0.179 (inactive) | -0.739 (inactive) | -1.16 | -0.0986 | 1.13 | 0.0411 | 0.35
3 | COC(=O)[C@@]1(Cc2ccc(F)cc2)[C@H]2c3cc(C(=O)N(C)C)n(CCO)c3C[C@H]2CN1C(=O)c1ccccc1 | 2.78 | 0.889 | 0.991 | 0.797 | -0.409 | -0.566 | -0.0423 | -0.483 | 0.718 | -0.683 (inactive) | -0.0929 | -0.494 (inactive) | -0.0693 (inactive) | 0.773 (inactive) | 0.0355 (inactive) | -0.208 | 0.0464 | 0.149 | 0.297 | -0.653
4 | COC(=O)[C@@]1(CCS(=O)(=O)c2ccccc2)N=C(c2ccc(OCCCO)cc2)O[C@H]1c1ccccc1N=[N+]=[N-] | 1.65 | 1.21 | 0.621 | 0.757 | 0.993 | 0.89 | 0.797 | 0.162 | 0.647 | -1.93 (inactive) | 0.0174 | -3.08 (inactive) | -0.16 (inactive) | 0.377 (inactive) | -0.112 (inactive) | 0.586 | 0.0519 | 1.83 | 1.04 | 1.2
5 | CC(C)C[C@@H]1NC(=O)[C@@]23C(=O)N[C@@H](Cc4ccccc4)C2[C@H](C)[C@@]2(C)O[C@H]2C3/C=C/C/C=C\CNC(=O)[C@@H](CC(C)C)NC1=O (stereo not given in full) | 0.455 | 0.409 | -0.0559 | 0.928 | 0.797 | 0.963 | 0.102 | 0.84 | 0.393 | -1.23 (inactive) | 0.0669 | -0.91 (inactive) | 0.587 (inactive) | 2.66 (inactive) | 0.158 (inactive) | -0.463 | -0.128 | 0.295 | 0.068 | 1.39
6 | CCCCNC(=O)c1ccc(C#C[Si](C)(C)C)c(OC(C)=O)c1 | 0.312 | 0.689 | 0.193 | 0.0903 | 0.389 | 0.326 | -1.35 | 0.479 | -0.0014 | 0.229 (inactive) | -0.0504 | -0.155 (inactive) | 0.305 (inactive) | -0.773 (inactive) | 0.0361 (inactive) | 0.184 | -0.12 | 0.18 | 1.1 | 0.985
7 | COc1cccc(OC)c1C(=O)O[C@H]1[C@@H]2OC(=O)[C@H](Cc3cccc(Br)c3)C/C=C/C[C@@H](Cc3cccc(Br)c3)C(=O)O[C@H]2[C@@H](OC)O[C@@H]1CO | 0.267 | 1.1 | 0.573 | 0.383 | 1.38 | 1.28 | 1.27 | 0.742 | 0.0452 | -0.21 (inactive) | 0.125 | -1.74 (inactive) | -0.0318 (inactive) | -0.467 (inactive) | -0.201 (inactive) | -0.114 | -0.128 | -0.0031 | 0.529 | 1.23
8 | CCOC(=O)C[C@H]1[C@H](OC(=O)Cc2ccc3c(c2)OCO3)[C@@H](NC(=O)c2ccccc2)c2cc(OCCCO)ccc2N1C(=O)Cc1ccc(OC)cc1 | 0.752 | 0.263 | 0.161 | 0.792 | 0.19 | -0.027 | 0.291 | 0.305 | 0.674 | 0.296 (inactive) | -0.0328 | -1.82 (inactive) | -1.04 (inactive) | 2.31 (inactive) | -0.789 (inactive) | 0.662 | -0.045 | 0.693 | 0.749 | -0.256
9 | COc1ccc(C(O)C2C=CC3C(=O)N(C)C(=O)C3N2Nc2ccc([N+](=O)[O-])cc2[N+](=O)[O-])cc1OCc1ccccc1 (stereo not given) | 1.05 | 1.19 | 0.368 | 0.545 | 0.699 | -0.0627 | 0.552 | 0.0695 | 1.15 | 0.0945 (inactive) | 0.477 | 0.351 (inactive) | 0.967 (inactive) | 0.243 (inactive) | 0.706 (inactive) | 0.171 | 0.566 | 0.255 | 0.387 | -0.105

Reference: PubChem BioAssay
